DT40 TDP1 no CPT – qHTS for Inhibitors of human tyrosyl-DNA phosphodiesterase 1 (TDP1): qHTS in cells in absence of CPT | DT40 Tdp1-/- hTDP1 cells, no CPT, ATP luminescence, 48 h | Potency, µM (series often up to 46.2 µM), for the others: at the top dose activity change, negative = growth inhibition, usual class: inhibitors | 15% of 420,000 active; note: potency is the fitted concentration of half-maximal effect; nearly all actives have a fitted effect of over 55% in size
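Camptothecin absent (DMSO only). Human TDP1-complemented DT40 knockout cells, 400 cells/well, 37 °C for minimum 48 hr; ATP measured via CellTiter-Glo, 30 min dark incubation, luminescence.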
Giardia killer – Giardia lamblia killing | Giardia lamblia trophozoite viability | activity change, % at 7.66 µM, hits read low | 0.15% of 340,000 active; in the data active = activity change below about -80%; inconclusive = between about -30% and that limit;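 note: parasites exposed to compound for two days anaerobically before the ATP read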
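Trophozoite viability was measured as ATP-dependent luminescence, read 15-30 min after reagent addition. Before that, parasites at 100 cells/well were exposed to compounds for 48 h, anaerobically, at 37 deg C.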
IL-1B inflam inh – inflammasome signaling inhibition, IL-1 beta readout. THP-1 LPS/ATP IL-1B secretion, AlphaLISA, 16 h; stronger effect = lower value. activity change, % at 57.5 µM. 4.7% of 360,000 active. AID 743279; in the data active = activity change below about -50%; inconclusive = mostly about -30% to -49%
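Secreted IL-1B measured by AlphaLISA bead assay after 16 h compound exposure of THP-1 cells; compounds (final up to 57.5 uM) added 1 h before LPS (250 ng/mL) and ATP (1.25 mM) stimulation; lower signal means less secretion.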
TDP1 cell CPT – growth inhibition of DT40 Tdp1-/-;hTDP1 cells with camptothecin (screen for TDP1 inhibitors); chicken DT40 Tdp1-/-;hTDP1 cells + 20 nM CPT, ATP luminescence, 48 h; Potency, µM (doses to about 46.2 µM), for inactives: at the highest dose activity change, negative = growth inhibition, usual class: inhibitors; 12% of 420,000 active; AID 686979; note: potency is the fitted concentration of half-maximal effect; nearly all actives have a fitted effect of over 55% in size
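Chicken DT40 Tdp1-/- cells stably complemented with human TDP1 were seeded at 400 cells/well in medium containing 20 nM camptothecin, exposed to pin-transferred compounds, and grown at 37 °C for at least 48 hr. Viability was read as ATP luminescence.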
TDP1 inh – inhibitors of human tyrosyl-DNA phosphodiesterase TDP1; Potency, µM (titrated, usually from 130 µM), for the others: at the top dose activity change, negative = inhibition, hits mostly inhibitors; 0.28% of 350,000 active; recombinant TDP1, AlphaScreen DNA substrate cleavage; Q9NUW8; note: potency is the fitted concentration of half-maximal effect; nearly all actives have a fitted effect of over 40% in size
Target sequence (Q9NUW8 whole entry, looked up): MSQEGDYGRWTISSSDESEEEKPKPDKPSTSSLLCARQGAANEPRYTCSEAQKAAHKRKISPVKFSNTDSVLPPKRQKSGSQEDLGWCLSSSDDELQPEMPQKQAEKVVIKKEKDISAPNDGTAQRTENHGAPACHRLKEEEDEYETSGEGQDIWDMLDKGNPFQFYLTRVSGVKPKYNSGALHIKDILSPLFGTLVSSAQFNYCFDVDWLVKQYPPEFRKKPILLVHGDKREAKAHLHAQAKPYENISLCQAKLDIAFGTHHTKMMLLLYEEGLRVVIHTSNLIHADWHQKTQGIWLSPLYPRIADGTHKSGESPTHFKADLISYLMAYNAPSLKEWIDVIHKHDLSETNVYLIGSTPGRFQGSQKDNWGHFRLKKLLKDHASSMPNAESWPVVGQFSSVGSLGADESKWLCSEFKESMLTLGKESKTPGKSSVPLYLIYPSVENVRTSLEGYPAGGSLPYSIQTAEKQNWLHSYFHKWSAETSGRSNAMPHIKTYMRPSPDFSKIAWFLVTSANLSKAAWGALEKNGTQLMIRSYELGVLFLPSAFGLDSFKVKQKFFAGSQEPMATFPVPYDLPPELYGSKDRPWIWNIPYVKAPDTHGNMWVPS
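Compounds were preincubated with Tdp1 (1 nM final) for 15 min at room temperature before substrate (15 nM final) started a 5 min reaction; beads (10 ug/ml final) were then added for 10 min before AlphaScreen detection.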
ELG1 DNA repair – blocks ELG1-dependent DNA repair in HEK293T cells | HEK293T ELG1-luciferase reporter, luminescence, 16 h; DNA damage induced by 5-fluorouridine | 2.3% of 330,000 active | Potency, µM (top dose mostly 46.1 µM), without a hit: top-dose activity change, negative = inhibition, most hits filed as inhibitors; note: potency is the fitted concentration of half-maximal effect; nearly all actives have a fitted effect of over 55% in size
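In this reporter screen, reduction of luminescence relative to DMSO vehicle indicated activity. Compounds and 5-fluorouridine were added together to 2,000 cells per well, incubated for 16 hr at 37 °C, then developed with ONE-Glo.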
Starred values were filed as active, the others as inactive; [ ] = another dose, or the depositor's remark. In the library only some 19% were active in any assay of this set; here they are far more common. Unless noted, calls come from the whole dose curve; as a rule, active = well fitted curve in the direction sought with a large enough effect; inconclusive = small, poorly fitted or top-dose-only effect, or another doubt; inactive = no such curve, though single readings can be large; an effect the other way counts as inactive or inconclusive. % is set by controls: 0 for no effect and ±100 for the full control effect.

For O=C(CCSc1ccc(Br)cc1)Nc1cccnc1 the results were DT40 TDP1 no CPT 23.1µM*, Giardia killer -21.9, IL-1B inflam inh 37.1, TDP1 cell CPT 13.9%, TDP1 inh 2.6% and ELG1 DNA repair -4.0%.
COc1cc(Cn2c(=O)sc3ccccc32)ccc1OC(C)C was read as DT40 TDP1 no CPT 20.6µM*, TDP1 cell CPT inconclusive and TDP1 inh -4.2%.
CCCN1Cc2cccc(C(=O)NC(CC(=O)OCC)c3ccc(OC(C)C)cc3)c2C1=O (centres undefined) was read as DT40 TDP1 no CPT 20.6µM*, Giardia killer -1.0, IL-1B inflam inh 30.4, TDP1 cell CPT inconclusive, TDP1 inh 4.9% and ELG1 DNA repair inconclusive.
`N/C(=N\OC(=O)/C=C/c1ccccc1)c1ccncc1` gave DT40 TDP1 no CPT 8.5%, Giardia killer -4.2, IL-1B inflam inh -50.2*, TDP1 cell CPT -17.9%, TDP1 inh 0.0% and ELG1 DNA repair inconclusive.
Screening CC(C)(C)OC(=O)[C@H](Cc1ccccc1)NC(=O)c1nc[nH]c1C(=O)N[C@@H](CCCCN)C(=O)OC(C)(C)C returned DT40 TDP1 no CPT 16.4µM*, Giardia killer 12.7, IL-1B inflam inh -10.2, TDP1 cell CPT inconclusive, TDP1 inh 1.6% and ELG1 DNA repair 21.3%.
Screening Clc1ccc(-c2nc3c4ccccc4ccn3c2Cc2cccc(Cl)c2)cc1 returned DT40 TDP1 no CPT 7.31µM*, IL-1B inflam inh 53.3 and TDP1 cell CPT inconclusive.
For COCCNc1nnc(SCC(=O)c2c[nH]c3ccccc23)s1 the results were DT40 TDP1 no CPT inconclusive, Giardia killer -15.5, IL-1B inflam inh 35.8, TDP1 cell CPT -23.8%, TDP1 inh 0.0% and ELG1 DNA repair -1.3%.
For Cc1cccc(CS(=O)(=O)c2ncc(Cl)c(C(=O)Nc3nnc(C(C)C)s3)n2)c1 the results were DT40 TDP1 no CPT 13µM*, Giardia killer -3.6, IL-1B inflam inh -102.2*, TDP1 cell CPT 4.61µM*, TDP1 inh 4.9% and ELG1 DNA repair inconclusive.
For COc1ccc(C(=O)NCCNc2nc3c(C)cccc3cc2C#N)cc1OC the results were DT40 TDP1 no CPT -21.2%, Giardia killer 2.5, IL-1B inflam inh -27.1, TDP1 cell CPT -26.0%, TDP1 inh 4.1% and ELG1 DNA repair inconclusive.
`Cn1cc(S(=O)(=O)Oc2ccccc2)c(=O)n(C)c1=O` gave DT40 TDP1 no CPT -5.8%, Giardia killer -18.9, IL-1B inflam inh -16.9, TDP1 cell CPT 5.9%, TDP1 inh 2.4% and ELG1 DNA repair 7.5%.
For N#Cc1cccc(NC(=O)N2CCCC3(CCN(C(=O)c4cnccn4)CC3)C2)c1 the results were DT40 TDP1 no CPT -6.5% and TDP1 cell CPT 20.0%.
Screening Cc1ccccc1C(=O)NC(CC(C)C)C(=O)OCC(=O)c1c(N)n(C)c(=O)n(C)c1=O (centres undefined) returned DT40 TDP1 no CPT inconclusive, Giardia killer 11.0, IL-1B inflam inh 58.7, TDP1 cell CPT -0.2%, TDP1 inh -2.5% and ELG1 DNA repair 2.9%.
`CCc1ccc(OCC(=O)NC(NC(=S)Nc2ccc(C)cc2C)C(Cl)(Cl)Cl)cc1` (centres undefined) gave DT40 TDP1 no CPT 23.1µM*, Giardia killer -7.4, IL-1B inflam inh -16.5, TDP1 cell CPT inconclusive, TDP1 inh 2.0% and ELG1 DNA repair -16.6%.
COCCN1CCN(C(=O)c2ccc3c(c2)S(=O)(=O)c2ccccc2C3=O)CC1 was read as Giardia killer 28.8, IL-1B inflam inh -4.5 and TDP1 cell CPT -5.7%.
For Cc1ccc(-c2nc3ccccc3[nH]2)cc1NC(=O)COc1ccccc1[N+](=O)[O-] the results were DT40 TDP1 no CPT inconclusive, TDP1 cell CPT 14.6µM* and TDP1 inh -9.7%.
Screening CCOC(=O)CSc1nc2ccccc2c(=O)n1CCc1ccc(OC)c(OC)c1 returned DT40 TDP1 no CPT 11.6µM*, TDP1 cell CPT 13µM* and TDP1 inh -1.5%.
CCOC(=O)c1ccc(NC(=S)N2CCSC2c2c(F)cc(F)cc2F)cc1 (centres undefined) was read as DT40 TDP1 no CPT 25.9µM*, Giardia killer 4.0, IL-1B inflam inh -18.0, TDP1 cell CPT 23.1µM*, TDP1 inh 6.7% and ELG1 DNA repair inconclusive.
O=C(COC(=O)c1ccc(Cl)cc1Cl)Nc1cccc(S(=O)(=O)NC2=NCCC2)c1 was read as DT40 TDP1 no CPT -2.4%, Giardia killer -6.2, IL-1B inflam inh 0.0, TDP1 cell CPT 0.1%, TDP1 inh 1.5% and ELG1 DNA repair -9.3%.
Screening COc1ccc2cc3cc(C(=O)NCCc4ccccc4)sc3nc2c1Cl returned DT40 TDP1 no CPT 16.4µM*, TDP1 cell CPT 11.6µM* and TDP1 inh -0.6%.
`Cc1cc(C)c2c3c(oc2n1)C(=O)N(c1cccc(Cl)c1)CC(=O)N3` gave DT40 TDP1 no CPT inconclusive, Giardia killer 20.2, IL-1B inflam inh 7.1, TDP1 cell CPT 6.2% and ELG1 DNA repair -8.0%.
CCOc1ccccc1C(=O)Nc1cc(C)ccc1NC(=O)c1ccco1 was read as DT40 TDP1 no CPT -4.8%, Giardia killer -14.0, IL-1B inflam inh -11.6, TDP1 cell CPT inconclusive, TDP1 inh 1.9% and ELG1 DNA repair -18.8%.
Screening CN(Cc1ccccc1)/C(=N/O)c1cccc(Cl)c1 returned DT40 TDP1 no CPT -6.3%, Giardia killer 6.9, IL-1B inflam inh -7.1, TDP1 cell CPT -15.2% and ELG1 DNA repair -2.1%.
For CCOc1ccc(N(CC(=O)NC2CCCCC2C)S(=O)(=O)c2c(C)noc2C)cc1 (centres undefined) the results were DT40 TDP1 no CPT -1.8%, Giardia killer -7.5, IL-1B inflam inh 11.8, TDP1 cell CPT inconclusive, TDP1 inh 2.0% and ELG1 DNA repair -1.1%.
COc1ccccc1N1CCN(S(=O)(=O)c2ccc(-c3cnc(C4CC4)o3)cc2)CC1 was read as DT40 TDP1 no CPT 20.6µM*, Giardia killer -9.9, IL-1B inflam inh 27.7, TDP1 cell CPT inconclusive, TDP1 inh 0.5% and ELG1 DNA repair -7.4%.
For CCC(C)NC(=O)c1cc(-c2cccs2)nc2ccccc12 (centres undefined) the results were DT40 TDP1 no CPT inconclusive, Giardia killer -9.0, IL-1B inflam inh 17.4, TDP1 cell CPT 26.8% and ELG1 DNA repair inconclusive.
Screening CCOC(=O)c1ccccc1NC(=O)Cc1ccc(S(=O)(=O)N2CCCC2)s1 returned DT40 TDP1 no CPT inconclusive, Giardia killer -5.2, IL-1B inflam inh -18.5, TDP1 cell CPT inconclusive, TDP1 inh 0.3% and ELG1 DNA repair 25.9µM*.
Screening CCOc1ccc(/C=C2/C(=O)N(c3ccc(OC)cc3)C(=S)N2CC(=O)OC)cc1OCC returned DT40 TDP1 no CPT inconclusive, Giardia killer 19.4, IL-1B inflam inh 29.4, TDP1 cell CPT inconclusive, TDP1 inh 5.7% and ELG1 DNA repair inconclusive.
CC(=O)c1c(C)oc2ccc(N(C(C)=O)S(=O)(=O)c3cccc4cccnc34)cc12 was read as DT40 TDP1 no CPT 4.11µM*, Giardia killer 8.7, IL-1B inflam inh -20.6, TDP1 cell CPT 2.06µM*, TDP1 inh 8.4% and ELG1 DNA repair 5.8µM*.
